CYP2C9 act – human CYP2C9 activators, primary screen, biochemical, luminescence; recombinant CYP2C9, luciferin-H conversion; hits give high values; factor 1 = untreated enzyme, 0 = blocked; activation factor at 5 µM; 96,000 compounds, 1.4% hits;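 active = activation factor of 2 or more for CYP2C9 at a 5 µM dose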;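 also: 0 = sulfaphenazole-blocked wells and 1 = vehicle-only wells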
CYP2C9 inhib – blockers of cytochrome P450 2C9 activity – biochemical, luminescence, ADME assay, primary screen | P11712 | CYP2C9 Supersomes, luciferin-H conversion | inhibition, % at 5 µM | 96,000 compounds, 20% hits | AID 777, 2007;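 active = blocking of liver enzyme CYP2C9 beyond about 50% at 5 µM, limit read from the data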
PLAP activator – PLAP enzyme activators, biochemical, luminescence, HTS | Alkaline phosphatase, placental type (Homo sapiens), P05187 | purified PLAP enzyme, luminescent substrate read-out; hits give high values | activation fold at 20 µM | 96,000 compounds, 1.2% hits | AID 696, 2007; in the data active = activation fold above about 2
CYP2C19 activ – human CYP2C19 activators, primary screen, biochemical, luminescence; recombinant CYP2C19, luciferin-H EGE luminescence; hits give high values; 0 = fully inhibited enzyme, 1 = untreated enzyme; AID 1025, 2008; Cytochrome P450 2C19 (Homo sapiens), P33261; 96,000 tested, under 10 active; activation factor at 5 µM;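 active = activation factor of at least 2 at 5 µM in the primary screen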;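 also: 0 = wells with 2.5 mM tranylcypromine and 1 = vehicle-only wells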
Target sequence (P33261 whole entry, looked up): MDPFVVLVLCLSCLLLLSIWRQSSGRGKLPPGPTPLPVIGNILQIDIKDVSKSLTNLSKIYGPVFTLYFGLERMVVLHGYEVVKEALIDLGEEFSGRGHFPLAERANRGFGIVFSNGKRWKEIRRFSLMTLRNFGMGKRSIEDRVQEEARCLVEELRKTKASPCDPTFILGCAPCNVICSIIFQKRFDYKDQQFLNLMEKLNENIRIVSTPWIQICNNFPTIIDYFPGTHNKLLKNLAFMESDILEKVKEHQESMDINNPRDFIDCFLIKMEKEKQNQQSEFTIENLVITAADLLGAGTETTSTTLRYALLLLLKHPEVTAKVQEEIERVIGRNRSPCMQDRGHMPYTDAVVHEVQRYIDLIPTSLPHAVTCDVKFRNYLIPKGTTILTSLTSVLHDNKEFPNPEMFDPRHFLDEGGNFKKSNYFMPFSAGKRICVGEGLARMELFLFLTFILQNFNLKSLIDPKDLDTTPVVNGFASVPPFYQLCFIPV
CYP2C19 inhib – blockers of cytochrome P450 2C19 activity – biochemical, luminescence, ADME assay, primary screen; CYP2C19 Supersomes, luciferin-H EGE luminescence, 30 min; inhibition, % at 5 µM; 96,000 compounds, 21% hits; AID 778, 2007;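 active = CYP2C19 inhibition above a set limit at 5 µM in the primary screen, cut at about 50% in these data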;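 also: plate controls were negative control wells for no effect and 2.5 mM tranylcypromine positive control for full effect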
* marks the source's active call; other numbers are inactive results. A selection: hits, their analogues and other compounds. The true share with any hit is near 31%.

SMILES	CYP2C9 act	CYP2C9 inhib	PLAP activator	CYP2C19 activ	CYP2C19 inhib
O=C(COc1ccc(F)cc1Br)NCc1ccccn1	1	2	1.1	0.4	59*
O=C(NCCCN1CCOCC1)C1CCC(=O)N1CCc1ccccc1 (configuration not stated)	1	-3	1	1.1	-5
O=C(NC1CCCC1)c1ccc(CSCc2ccccc2F)o1	0.1	86*	1.2	0.1	92*
Cn1ncc(Cl)c1C(=O)Nc1cccnc1	0.8	18	1	1	3
Cc1c(C(=O)NCCN2CCOCC2)oc2ccccc12	0.9	6	1.1	0.5	54*
NC(=O)CSc1nc2c(sc3ccccc32)c(=O)n1CCCN1CCOCC1	1	5	1.2	0.8	16
Cn1c(=O)c2cc(S(=O)(=O)NCCC(=O)NC3CCCCCCC3)ccc2n(C)c1=O	1.2	-20	1.1	1.1	-10
CSc1nc2ccccc2c(=O)n1N	0.9	8	1	0.7	26
O=C(NCc1cccs1)C1CCCN(S(=O)(=O)c2cnc[nH]2)C1 (configuration not stated)	0.5	47	0.9	0.2	84*
O=C1NC(c2ccco2)Nc2ccccc21 (configuration not stated)	0.8	23	1	1	5
O=c1[nH]c2ccccc2nc1-c1cccs1	0.8	21	1.1	0.9	10
COc1ccc(-c2nc(C#N)c(NC(C)c3ccccc3)o2)cc1OC (configuration not stated)	0.5	53*	1.1	0.6	40
CCCCn1nc(C(=O)O)ccc1=O	0.9	9	1.1	0.9	8
CCOc1ccc2c(c1)s/c(=N\S(=O)(=O)c1ccc(OC)cc1)n2C(F)F	0.6	45	1.3	0.4	61*
O=C(NCc1cccs1)C1CCCCC1	0.9	12	1	0.5	51*
O=C1c2ccccc2C(=O)N1CCc1csc(-c2ccc(F)cc2)n1	1	1	1	0	100*
CCOC(=O)C1=C(O)/C(=C\c2ccc(CNC(=O)C(=O)Nc3ccc(C)c(C)c3)o2)N=C1C	0.2	83*	1.3	0.4	55*
CCOC(=O)CCc1c(C)nc2cc(C3CCCN(C(=O)OC(C)(C)C)C3)[nH]n2c1=O (configuration not stated)	0.8	20	1.6	1	-2
CCOc1ccc(N2CCn3c2nc2c3c(=O)n(CCc3ccccc3)c(=O)n2C)cc1	0.8	22	1.2	1	2
O=C1c2ccccc2C(=O)N1CCCc1nc(-c2ccccn2)no1	1.1	-11	1.1	1.2	-18
c1ccc(-c2nc(N3CCN(c4ccccc4)CC3)nc(-n3ccnc3)n2)cc1	0.3	66*	0.9	0.5	52*
C1CCN(c2c3c(nc4nnnn24)CCCC3)CC1	1	0	1.1	1.1	-9
COc1ccc(CNc2nc(NCc3ccc(OC)c(OC)c3)n(C(=O)c3cccs3)n2)cc1OC	0.3	71*	1	0.7	27
COc1ccc(C(=O)Nc2cccc(C)c2)cc1	0.9	9	0.9	0.3	71*
CCOC(=O)C(C)n1cnc2c(nnn2-c2ccc(C)cc2)c1=O (configuration not stated)	0.8	16	1	1	2
SMILES	CYP2C9 act	CYP2C9 inhib	PLAP activator	CYP2C19 activ	CYP2C19 inhib
COc1ccc(-c2ccc(=O)n(CC(=O)Nc3ccc(C(=O)NC4CC4)cc3)n2)cc1OC	0.7	28	1.1	0.8	16
O=C(N/C=C/c1ccc(Cl)cc1)NCc1ccc(Cl)cc1	0.8	21	0.9	0.6	42
CC(=O)NC1(c2nnnn2CCOC(=O)Nc2ccc(Cl)cc2)CCCCC1	0.3	71*	1.4	0.1	95*
COc1ccc(S(=O)(=O)C(C#N)c2nc3ccccc3nc2N2CCCCC2)cc1 (configuration not stated)	0.4	64*	1.2	0.4	57*
O=C(Nc1ccccc1)c1ccc(S(=O)(=O)NCC2CCCO2)cc1 (configuration not stated)	0.9	11	0.8	1	3
CCCOc1cc(CN2CCCCC2)cc(C(C)=O)c1	1.2	-18	1.1	1.2	-17
C=CCn1c(SCC(=O)Nc2nnc(CC)s2)nnc1-c1cccnc1	1	0	1.1	1.1	-7
c1ccc(CSCc2cn3ccsc3n2)cc1	1	4	0.8	0.9	7
CCOC(=O)c1c(CN2CCOCC2)n(-c2ccccc2)c2cc(Br)c(O)c(CN(C)C)c12	0.6	38	1.5	0.6	42
O=c1c2ccccc2oc2ncccc12	0.8	20	1.1	0.9	14
CCN(CC)/C(=N/S(=O)(=O)c1ccc(C)cc1)c1ccccc1	0.8	19	1.2	0.4	57*
CCC1SC2=NC(C)=C(C(=O)OC)C(c3ccc(C(=O)OC)cc3)N2C1=O (configuration not stated)	0.5	49	1.1	0.1	93*
COc1ccc(C)cc1S(=O)(=O)N(CC(=O)O)c1ccc(F)cc1	0.7	28	1.3	1	0
Cc1cc(S(=O)(=O)N2CCN(c3ccc(F)cc3)CC2)c(C)s1	0.6	41	0.7	0.7	29
COc1ccc(-c2nc(CSCC(=O)NCc3ccc4c(c3)OCO4)c(C)o2)cc1	0.1	89*	0.9	0	95*
O=c1nc(N2CCOCC2)ccn1Cc1ccc(Br)cc1	1.2	-23	0.9	1	-1
Cc1c(OCc2nn[nH]n2)ccc2c3c(c(=O)oc12)CCC(C)C3 (configuration not stated)	0	98*	1.1	0.2	85*
Cn1c(-c2ccc(F)cc2)cnc1NCc1ccc(F)cc1	0.7	28	0.9	0.3	69*
CC(C(=O)NCc1ccco1)n1cc(C(=O)c2ccco2)c2ccccc21 (configuration not stated)	0.7	30	1.2	0.8	20
COc1ccccc1N1CCN(C(=O)CCNS(=O)(=O)c2ccc(Br)s2)CC1	0.2	80*	1.2	0.5	47
COc1ccc(C2(C)NC(=O)N(Cc3cc(Cl)cc4c3OCOC4)C2=O)cc1OC (configuration not stated)	2.8*	-177	1.2	0.4	65*
CC(C)CC(NC(=O)C1CCC(C)CC1)C(=O)Nc1cccnc1 (configuration not stated)	1.1	-5	1.1	0.9	7
O=C1Nc2cc(C(=O)N3CCN(Cc4ccccc4)CC3)ccc2SC1N1CCOCC1 (configuration not stated)	0.8	22	1.4	0.9	12
COc1ccc2c(=O)c3c(=O)n(Cc4ccco4)c(C4CCCCC4)nc3oc2c1	0.7	26	0.9	0.5	53*
COc1ccc(C(=O)/C=C(\C)NCc2ccc3c(c2)OCO3)cc1	0.7	26	0.9	0.8	24

Source: PubChem BioAssay
